The panel holds about 83,000 compounds, 20% with a hit somewhere; the sample as a whole holds those more often.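 Treatment: one concentration, 48 hours, 96-well format. Scoring: percent growth, with anything below 10 considered active.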 Calls of active or inactive are those of the source.

This test concerns MDA-MB-468 breast. Kind of test: NCI-60 one-dose screen, 48 h (100 = growth as untreated, 0 = no growth, -100 = all killed). The note with it: 10 µM unless noted.
Turning to `OC(c1ccc(F)c(C(F)(F)F)c1)c1cnccc1NC1CCCCC1` (stereo not given), the growth was 9.9% (active).

Regarding `COc1ccc(C(=O)c2cc(OC)c(OC)c(OC)c2)cc1O`, the growth is -14.4% (active).

Take `CCc1ccc(CCCC(=O)O)cc1`: the growth is 107% (inactive).

Turning to `COc1ccc2c(c1)C(=O)/C(=C/c1ccccn1)CC2`, the growth was 40.4% (inactive).

`O=C(C(Br)C(Br)c1ccccc1)C(Br)C(Br)c1ccccc1` (stereo not given): the growth was -44.4% (active).

`C=C1C(=O)O[C@H]2[C@H]1CC/C(COC(=O)/C=C/c1cccnc1)=C\CC[C@@]1(C)O[C@@H]21`: the growth was 10.9% (inactive).

With `CCNC(=O)Nc1nc2ccc(Oc3ccnc(C(=O)NC)c3)cc2s1`, the growth is 50.8% (inactive).

In the case of `CN1CCN(Cc2ccc(NC(=O)c3[nH]ncc3Nc3ncnc4c3CCC4)cc2)CC1`, the growth was 9.05% (active).

Take `Cc1ccc(S(=O)(=O)Oc2ccc(NC(=O)c3ccc(Cl)cc3)cc2)cc1`: the growth was 95.2% (inactive).

Take `O=c1c2ccccc2sc2c(N3CCCC3)nc3ccccc3c12`: the growth was 98.6% (inactive).

Turning to `COc1ccc(CN2C(=O)/C(=C\c3cc(OC)c(OC)c(OC)c3)c3cc(OC)ccc32)cc1`, the growth was 14% (inactive).

In the case of `COc1ccc(-c2nc(N=Nc3c(O)[nH]c4ccccc34)nc(N3CCOCC3)c2C#N)cc1`, the growth is 71% (inactive).

As to `O=C(CNc1nc(-c2ccc(Cl)cc2)cs1)Nc1ccc(-c2nc3ccccc3s2)cc1`, the growth is -39.5% (active).

In the case of `O=c1[nH]c2ccccc2cc1-c1nc2ccc(Cl)cc2[nH]1`, the growth was 60.7% (inactive).

As to `Cc1cc(N2CCN(CCNc3ccnc4cc(Cl)ccc34)CC2)nc(N2CCOCC2)n1`, the growth was 24.3% (inactive).

As to `O=S(=O)(O)c1cccc2cccnc12`, the growth was 100% (inactive).

As to `COc1cc(C(=O)c2c(N)ncn2-c2ccccc2)cc(OC)c1OC`, the growth is 76% (inactive).

As to `COc1ccc(C2=CC(c3cc(OC)c(OC)c(OC)c3)NC(=O)N2)cc1OC` (stereo not given), the growth was -12.6% (active).

For the compound `COc1cc(C2CC(c3ccc(C)cc3)=NN2C=O)ccc1OCCN(C)C` (stereo not given), the growth was 93.1% (inactive).

Regarding `C=C(CNCCc1ccc(O)cc1)[C@@H]1CC[C@]2(CO)CC[C@]3(C)[C@H](CC[C@@H]4[C@@]5(C)CCC(NCCc6ccc(O)cc6)C(C)(C)[C@@H]5CC[C@]43C)[C@@H]12` (stereo not given in full), the growth is -74.6% (active).

Turning to `N#Cc1c(-c2ccc(F)cc2)nc(N/N=C/c2c[nH]c3ccccc23)nc1N1CCOCC1`, the growth is 25.2% (inactive).

For `O=C(CC(O)c1ccncc1)c1ccccc1` (stereo not given), the growth is -50.3% (active).

For the compound `O=C1c2c(c3c4cccnc4[nH]c3c3ccc4ccccc4c23)C(=O)N1CCN1CCOCC1`, the growth is 62.8% (inactive).

For the compound `COc1cc(/C=C/C(=O)c2c(C)oc3nc[nH]c(=O)c23)cc(OC)c1OC`, the growth was 64.3% (inactive).

For the compound `N#Cc1c(NC(=O)c2ccc(Br)cc2)sc2c1CCCC2`, the growth was 19.5% (inactive).

As to `ClCCOCCn1cnc2c(Cl)nc(Cl)nc21`, the growth was -35.7% (active).

Consider `O=C(C1=Cc2cc3ccccc3n2Cc2cnnn21)c1ccc(F)cc1`, for which the growth was 99.4% (inactive).

Take `CCN(CCCOc1ccc2c(Nc3cc(CC(=O)Nc4cccc(F)c4)[nH]n3)ncnc2c1)CCOP(=O)(O)O`: the growth was 67.6% (inactive).

Turning to `COc1ccc(/C=C2\C=C(c3ccccc3)N(CCc3ccccc3)C2=O)cc1OC`, the growth was 44% (inactive).

Turning to `O=C(/C=C/c1cccc(Cl)c1)c1ccc(O)c(CN2CCN(c3cc4c(cc3F)c(=O)c(C(=O)O)cn4C3CC3)CC2)c1`, the growth is 28.8% (inactive).

As for `C[C@@H](CO)[C@@H]1CCC=C2CC[C@]3(C)[C@H](CC[C@@H]4[C@@]5(C)CCCNC(C)(C)[C@@H]5CC[C@]43C)[C@H]21`, the growth was -15.2% (active).

For the compound `O=C(NNc1nc2cc(F)cc(F)c2n2cccc12)c1ccncn1`, the growth is -7.49% (active).

`CC/C(=C(/c1ccc(Cl)cc1)c1ccc(OCCN2CCCCC2)cc1)c1ccc(Cl)cc1`: the growth was 51.9% (inactive).

As for `O=C(CN1C(=O)NC2NC(=O)NC21)N/N=C/c1ccc(Cl)cc1Cl` (stereo not given), the growth was 99.9% (inactive).

For the compound `O=c1[nH][n+](-c2ccc(Br)cc2)no1`, the growth is 86.1% (inactive).

Take `N#Cc1c(Nc2cccc(Cl)c2)sc(C(=O)c2cc3cc(Cl)ccc3o2)c1N`: the growth is 100% (inactive).

For the compound `COc1ccc(/C=N\Nc2nc(SCCC(C)C)nc(-c3ccc(OC)cc3)c2C#N)cc1`, the growth is 35.9% (inactive).

For `C/C(Cc1ccc(Cl)cc1)=C(/c1ccccc1)c1ccc(OCCN)cc1`, the growth was 97.2% (inactive).

As for `CC(C)N1CCN(Cc2ccc3c(NNC(=O)c4ccccc4)nc4cc(F)ccc4n23)CC1`, the growth was -14.3% (active).

As to `CCN(CC)CCOc1ccc(/C(=C(\C)Cc2ccc(OC)cc2)c2ccc(OC(=O)NCc3ccccc3)cc2)cc1`, the growth is 43.3% (inactive).

These data come from PubChem BioAssay (NCI).
